Here are results for 40 molecules from PubChem BioAssay (Tox21).

Inconclusive results are not listed. Entries that show only a call come without a potency. Active and inactive are the calls of the source. Calls come from the whole dose curve; as a rule, active = well fitted cell-killing curve with a large enough effect in the repeat runs; inconclusive = weak or mixed curves, or effect the other way; inactive = flat fitted curve, though single readings scatter.

The nature of the assay: qHTS RealTime-Glo MT Cell Viability Assay in HepG2 cells - 0 hour (AID 1224889). Note: nearly all actives have a fitted effect of over 50% in size. Conditions: RealTime-Glo luminescence; series mostly up to 76.8 µM. An excerpt: U.S. Tox21 Program National Center for Advancing Translational Sciences [NCATS] NIH Chemical Genomics Center [NCGC] U.S. Environmental Protection Agency [EPA] National Institutes of Environmental Health Sciences [NIEHS] National Toxicology Program [NTP] U.S. Food and Drug Administration [FDA] Tox21 Assay Overview: Measure of cell viability is critical in the cell-base assay. Analysis of cell viability is necessary for the characterization of cell responses to cytotoxic drugs and environmental stress. A RealTime-Glo MT Cell Viability Assay to monitor cell viability in real time of continues cell culture during 40 hours of compound treatment was used to screen Tox21 10K library compounds in HepG2 cells. The RealTime-Glo MT Cell Viability Assay is a nonlytic, homogeneous, bioluminescent method to measure cell viability in real time using a simple, plate-based method. The assay involves adding NanoLuc luciferase and a cell-permeant prosubstrate to cells in culture. Viable cells reduce the proprietary prosubstrate to generate a substrate for NanoLuc luciferase. This substrate diffuses from cells into the surrounding culture medium, where it is rapidly used by the NanoLuc Enzyme to produce a luminescent signal. The signal correlates with the number of viable cells, making the assay well suited for cytotoxicity studies.
Tox21 Assay Protocol Summary: The mixture of HepG2 cell suspension and reagents were dispensed at 600cells/6 ul/well in 1536-well tissue culture treated black solid bottom plates using a Multidrop dispenser. After the assay plates were incubated at a 37 C/5% CO2 incubator for 5 hours, 23 nL of compounds dissolved in DMSO, positive and negative controls was transferred to the assay plate by a pintool work station. The plates were incubated at 37 C for 40 hours. The luminescence intensity were measured at 0h, 8h, 16h, 24h, 32h and 40h time points using ViewLux plate reader during compound treatment.
A general note: In qHTS, concentration-response curves come from the screen itself.
As to `CC(C)CCOC(=O)CC(C)C`, the Potency result was “inactive”. For the molecule `O=C(O)c1cccc(C(=O)O)n1`, the Potency result is “inactive”. Still for that read-out and setting: next, `CC1(C)OC(=O)Nc2ccc(Br)cc21`: “inactive”.

For `CCCCCC[C@@H](CCC)C(=O)O`, the Potency result is “inactive”. Take `CC(CCO)CCCC(C)(C)O` (stereo not given): the Potency result was “inactive”.

On to `CC(=O)CCc1ccc(O)cc1`, for which the Potency result was “inactive”. Still for that read-out and setting: as for `O=C1C(CCS(=O)c2ccccc2)C(=O)N(c2ccccc2)N1c1ccccc1` (stereo not given), the entry is “inactive”; as for `CC(C)[C@H](N)C(=O)OCCOCn1cnc2c(=O)[nH]c(N)nc21`, “inactive”; as for `NS(=O)(=O)c1cc2c(cc1Cl)NC(CSCc1ccccc1)=NS2(=O)=O`, “inactive”. Same read-out and setting: next, `O=C1OC(=O)c2cc([N+](=O)[O-])ccc21`: “inactive”.

In the case of `Nc1nc2c(ncn2CCC(CO)CO)c(=O)[nH]1`, the Potency entry is “inactive”. Turning to `Fc1ccccc1-c1ccccc1`, the Potency result is “inactive”. The same measure, in the same setting: as for `OC1OC[C@@H](O)[C@H](O)[C@H]1O` (stereo not given in full), the entry is “inactive”. Regarding `C=C(C)C(=O)OCCCCCCCCCCCCCCCCCC`, the activity change, negative = cytotoxicity was -1.29% [at 15.8 µM] (inactive).

Turning to `Nc1nc(F)nc2c1ncn2[C@@H]1O[C@H](CO)[C@@H](O)[C@@H]1O`, the Potency result is “inactive”. Turning to `CCCc1ccccc1O`, the Potency result was “inactive”. The same measure, in the same setting: next, `CC(C)=CCC/C(C)=C/C(=O)O`: “inactive”; `CC(O)CN(CCCN(C)C)CCCN(C)C` (stereo not given): “inactive”; `[O-][N+](=Nc1ccccc1)c1ccccc1`: “inactive”. Turning to `CCCOCC(C)OCC(C)O` (stereo not given), the Potency result was “inactive”. On the same count and under the same terms, next, `NCCN1CCNC1=O`: “inactive”; `COC(C(=O)O)c1ccccc1` (stereo not given): “inactive”; `OCC(O)[C@@H](O)[C@H](O)[C@H](O)CO[C@H]1O[C@H](CO)[C@@H](O)[C@H](O)[C@H]1O` (stereo not given in full): “inactive”. Take `NC(=O)CCCCC1CCSS1` (stereo not given): the Potency entry was “inactive”. Same read-out and setting: next, `C1=C\CC/C=C\CC/C=C\CC/1`: “inactive”. `CC(=O)c1ccc(C)cc1`: the Potency result is “inactive”. Same read-out and setting: next, `CCc1cc(S(=O)(=O)O)c2cc(C(C)C)cccc1-2`: “inactive”. The same measure, in the same setting: next, `CC(C)(O)c1ccccc1`: “inactive”. The same measure, in the same setting: as for `CNc1ncnc2nc[nH]c12`, the entry is “inactive”; as for `OC/C=C/c1ccccc1`, “inactive”; as for `O=C(O)c1ccc[n+]([O-])c1`, “inactive”. For the molecule `CC(=O)N[C@@H](CCC(N)=O)C(=O)O`, the Potency result was “inactive”. As for `CCCCCCCCCCCCCCC`, the Potency result is “inactive”. On the same count and under the same terms, next, `c1ccc2cnncc2c1`: “inactive”. The same measure, in the same setting: as for `CCCCCCCCN(C)CCCCCCCC`, the entry is “inactive”; as for `CC1(C)SC(C)(C)SC(C)(C)S1`, “inactive”; as for `CN1[C@@H]2CC[C@H]1CC(NC(=O)n1c(=O)[nH]c3ccccc31)C2` (stereo not given in full), “inactive”. In the case of `CCN1CCCC(OC(=O)C(c2ccccc2)c2ccccc2)C1` (stereo not given), the Potency result is “inactive”. Same read-out and setting: next, `N#CCN(CC#N)CCN(CC#N)CC#N`: “inactive”.

Regarding `CC(C)CCCC(C)CCCC(C)CCCCC(C)CCCC(C)CCCC(C)C` (stereo not given), the Potency entry is “inactive”.
